This note sets out measurements from PubChem BioAssay AID1907 (The Scripps Research Institute Molecular Screening Center, 2009).

Broadly, the inhibition is the change of the read-out against control, counted positive when it falls.

SMILES strings stand for the structures. The campaign covered roughly 1,900 compounds. About 1,200 (63%) were called active. Rule as the data show it: active = inhibition above about 22%; inactive = the rest. The set was probably picked from earlier hits. The list is a sample of the results.

This assay in a line: cytotoxic compounds in IEC-6 epithelial cells, confirmation, cytotoxicity control, cell-based, luminescence (AID 1907).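 Also: 0% = vehicle and 100% = reference cytotoxic drug.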 The following applies: IEC-6 rat intestinal epithelial viability, at 5 µM, stronger effect = higher value.
Turning to `Cc1ccc(/C=N/NC(=O)COc2ccccc2-c2ccccc2)cc1`, the inhibition was 72.2% (active).

In the case of `Cc1ccc(-n2c(SCC(=O)Nc3ncc(Cl)cc3Cl)nc3ccccc32)cc1`, the inhibition was 44.1% (active).

On to `O=C(Nn1cc(C(=O)N2CCN(c3ccccc3F)CC2)c2ccccc2c1=O)c1cnccn1`, for which the inhibition was -3.18% (inactive).

For `CCOC(=O)c1c(C)[nH]c2c1-c1ccccc1C(=O)C2=O`, the inhibition was 100% (active).

Consider `O=S(=O)(c1ccc(Br)cc1)N1CCC(c2nc3ccccc3[nH]2)CC1`, for which the inhibition is 27.5% (active).

For the compound `Nc1c(C(=O)NCc2ccccc2)nnn1Cc1cccc(Cl)c1`, the inhibition is 22.8% (active).

Turning to `CCn1c(C)nc2c1C(=O)c1ccccc1C2=O`, the inhibition is 10.1% (inactive).

As for `COc1ccc(C2=NOC(C(=O)NCc3ccco3)C2)cc1OC` (configuration not stated), the inhibition is 39.3% (active).

For the compound `CCN(CC)c1ccc(NC(=O)c2ccc(Cl)nc2)cc1`, the inhibition was 38% (active).

With `Cc1nn2c(NCCN(C)C)c3c(nc2c1-c1ccccc1)CCC3`, the inhibition was -0.91% (inactive).

`CSc1nc(N(C)NC(=O)c2cccc(C)c2)c2ccccc2n1`: the inhibition was 76.1% (active).

Consider `Cc1onc(NC(=O)c2ccc([N+](=O)[O-])o2)c1Br`, for which the inhibition is -1.42% (inactive).

In the case of `CCCOc1ccccc1C1CC(=O)Nc2cc3c(cc21)OCO3` (configuration not stated), the inhibition is 56.8% (active).

For `COc1ccc(Nc2oc(-c3ccccc3Cl)nc2C#N)cc1`, the inhibition is 58.2% (active).

Consider `CCCCCCCCn1c2c(c(=N)c3c1CCC3)CCCC2`, for which the inhibition was 49.4% (active).

With `Cc1ccc(-c2csc(NC3OC(=O)c4ccccc43)n2)cc1` (configuration not stated), the inhibition is 28.3% (active).

On to `O=C1C(=O)N(CC2COc3ccccc3O2)c2ccccc21` (configuration not stated), for which the inhibition was -2.39% (inactive).

Consider `Cn1nccc1C(=O)NC1CCCc2c1cnn2-c1ccccc1F` (configuration not stated), for which the inhibition was 7.23% (inactive).

As to `CSc1nnc2ccc(-c3ccc(C)cc3)nn12`, the inhibition is 25% (active).

On to `Cc1ccc(S(=O)(=O)C2(S(=O)(=O)c3ccc(C)cc3)CCCC2)cc1`, for which the inhibition is 23.1% (active).

For the compound `Cc1cccc(-n2ncc(Cl)c(Cl)c2=O)c1`, the inhibition is 27.2% (active).

In the case of `O=C(NCCOc1cccnc1)c1ccc(OC2CCN(Cc3ccccn3)CC2)cc1`, the inhibition was 99.6% (active).

With `CCCCNc1nc2c(c(=O)n(C)c(=O)n2C)n1Cc1cccc(OC)c1`, the inhibition was 19.3% (inactive).

Regarding `Cc1ccc(CS(=O)(=O)c2ncc(Cl)c(C(=O)Nc3nnc(C)s3)n2)cc1`, the inhibition was 23.3% (active).

With `COC(=O)Nc1nc2ccc(Sc3ccccc3)cc2[nH]1`, the inhibition is 53.4% (active).

On to `COc1ccc(CNS(=O)(=O)c2cc(-c3cc(C)no3)ccc2C(C)C)cc1`, for which the inhibition is 51.7% (active).

For the compound `CCCOn1c(-n2nc(C)cc2C)nc2ccccc2c1=O`, the inhibition was -7.58% (inactive).

As for `COc1cccc2sc(N(CCCN(C)C)C(=O)CCS(=O)(=O)c3ccccc3)nc12`, the inhibition was 7.79% (inactive).

As for `CC(=O)NC1=NN(C(C)=O)C(C)(c2ccc(Cl)s2)S1` (configuration not stated), the inhibition is 41.6% (active).

As to `CCOc1ncccc1C(=O)NCCc1ccc(OC)cc1`, the inhibition is 12.2% (inactive).

As for `O=C(CN1C(=O)C2C3C=CC(C3)C2C1=O)Nc1nc(-c2ccccn2)cs1` (configuration not stated), the inhibition was 19.4% (inactive).

Consider `COc1ccc(C)cc1Nc1nc(C)nc2c1oc1ccccc12`, for which the inhibition is 22.4% (active).

On to `C/C(=N\NC(=O)c1ccccc1F)c1ccccn1`, for which the inhibition was 67.3% (active).

As for `COc1ccccc1N(CC(=O)N/N=C(\C)c1ccccc1O)S(=O)(=O)c1ccc(C)cc1`, the inhibition is 10.4% (inactive).

Turning to `CCOc1cccc(-n2nnnc2-c2ccc(OC)cc2)c1`, the inhibition is 39.2% (active).

Take `C=CCC1(CC=C)CCCN1C(=O)c1cc(COc2ccc(-n3cncn3)cc2)on1`: the inhibition was 8.6% (inactive).

As for `Cn1nccc1C(=O)NC1CCCc2c1cnn2-c1ccc(F)cc1F` (configuration not stated), the inhibition is 23.2% (active).

As to `CC(=O)c1ccc(Oc2cc(C)nc(-n3nc(C)cc3C)n2)cc1`, the inhibition is 49.9% (active).

For `Cc1cccc(NC(=O)c2nc(S(=O)(=O)Cc3ccccc3)ncc2Cl)c1`, the inhibition was 12.9% (inactive).

For the compound `Cc1nc(Nc2ccc3c(c2)OCCO3)c2nnn(Cc3ccccc3Cl)c2n1`, the inhibition was 11.1% (inactive).

With `COc1ccccc1NC(=O)c1ccc(C)s1`, the inhibition was 5.92% (inactive).

Take `CCOc1c(Nc2cccc(Cl)c2)c(=O)c1=O`: the inhibition is -1.97% (inactive).

In the case of `Cc1cccc(CS(=O)(=O)c2ncc(Cl)c(C(=O)Nc3ccc(F)cc3)n2)c1`, the inhibition was 22.5% (active).

Take `CCN1/C(=C\c2ccc3ccccc3[n+]2CC)Sc2cc(C)ccc21`: the inhibition was 39.4% (active).

`CCOC(=O)C1=C(N)N2C(=O)C(C)SC2=C(C(=O)OCC)C1c1cc(OC)c(OC)c(OC)c1` (configuration not stated): the inhibition was -3.21% (inactive).

With `C[C@@H]1C[C@@H]2O[C@H]2/C=C\C=C\C(=O)Cc2c(Cl)c(O)cc(O)c2C(=O)O1`, the inhibition was 38.8% (active).

With `CC[C@H]1CN2CCc3cc(OC)c(OC)cc3[C@@H]2C[C@@H]1C[C@H]1NCCc2cc(OC)c(OC)cc21`, the inhibition is 97.2% (active).

Turning to `COc1ccc(CS(=O)/C(Cl)=C(/Cl)C(=O)Nc2ccc(OC)nc2)cc1` (configuration not stated), the inhibition is 73.2% (active).

With `CCN1/C(=C/c2ccc3ccc(C)cc3[n+]2CC)Sc2ccccc21`, the inhibition was 39.8% (active).

With `Oc1cccc(/C=N/Nc2ccc(Cl)nn2)c1O`, the inhibition was 2.22% (inactive).

`CNC[C@H](CC1CCCCC1)NC[C@H](NCCC1CCCC1)[C@H](C)O`: the inhibition is 56.1% (active).

Turning to `CC(C)OCCCNc1ncnc2c1[nH]c1ccc(F)cc12`, the inhibition was 34.4% (active).

Regarding `CC(C)(C)Nc1nc(-c2ccccn2)nc2ccccc12`, the inhibition was -6.6% (inactive).

Take `O=[N+]([O-])c1ccccc1S(=O)(=O)Nc1cccc2cccnc12`: the inhibition is 48.3% (active).

`O=C(NC(Nc1nc2ccc([N+](=O)[O-])cc2s1)(C(F)(F)F)C(F)(F)F)c1ccccc1`: the inhibition is 97.9% (active).

For the compound `COc1ccccc1C1C2=C(COC2=O)Nc2cc3c(cc21)OCO3` (configuration not stated), the inhibition was 62.6% (active).

Turning to `CC(C)c1cc(C(=O)N/N=C/C(Br)=C/c2ccccc2)n[nH]1`, the inhibition was 42.1% (active).

Consider `COc1cccc(C(=O)Nc2ccc(N3CCCC3)cc2)c1`, for which the inhibition is 43.2% (active).

As to `CSc1nnc(NC(=O)c2nc(S(=O)(=O)Cc3ccc(C)cc3)ncc2Cl)s1`, the inhibition was 14.9% (inactive).

`CC1CCCCN1S(=O)(=O)c1ccc(C(=O)Nc2nnc(-c3cccs3)o2)cc1` (configuration not stated): the inhibition was 18.5% (inactive).

`Cc1cc(C)n2nc(CNS(=O)(=O)c3c(F)c(F)c(F)c(F)c3F)nc2n1`: the inhibition was 13% (inactive).

Regarding `COc1cccc(C(=O)Nc2ccc(N3CCN(C(=O)c4ccco4)CC3)cc2)c1`, the inhibition is 23.9% (active).
